# According to article PMC7862700, “An all-to-all approach to the identification of sequence-specific readers for epigenetic DNA modifications on cytosine”:
# What was measured:
# Assay in all cases: DAPPL (digital affinity profiling via proximity ligation, sequencing); 10 mM Tris-HCl pH 7.5, 50 mM NaCl, 1 mM DTT, 4% glycerol, room temperature, 30 min; GST-TFs on glutathione beads, 16-mer random dsDNA library, 0.1% formaldehyde crosslink after washing; high values mean tight binding
# Conditions in all cases: protein: recombinant; tags: N-terminal GST; dsDNA, one strand shown
# ETV1 = ETV1 (Homo sapiens, UniProt P50549 1-477)
# Chain of ETV1 (P50549 whole entry, the tested form may be a part): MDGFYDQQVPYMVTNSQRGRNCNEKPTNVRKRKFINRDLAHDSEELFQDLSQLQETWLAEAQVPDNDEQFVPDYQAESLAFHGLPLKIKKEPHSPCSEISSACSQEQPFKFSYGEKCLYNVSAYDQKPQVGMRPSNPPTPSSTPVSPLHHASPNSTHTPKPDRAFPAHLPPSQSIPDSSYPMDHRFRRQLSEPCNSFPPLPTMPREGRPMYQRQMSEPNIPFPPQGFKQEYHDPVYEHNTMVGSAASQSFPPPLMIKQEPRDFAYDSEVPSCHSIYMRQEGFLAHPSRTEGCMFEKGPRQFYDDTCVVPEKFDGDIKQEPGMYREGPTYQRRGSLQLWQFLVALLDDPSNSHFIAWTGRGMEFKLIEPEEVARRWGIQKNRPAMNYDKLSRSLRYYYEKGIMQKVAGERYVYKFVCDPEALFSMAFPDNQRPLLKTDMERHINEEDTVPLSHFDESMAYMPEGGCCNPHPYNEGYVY
# How it was run: (§1)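 Binding signal is each hexamer's read frequency for a factor divided by its frequency in the tag-only sample. The factors were GST-fused human transcription factors from yeast, captured on glutathione beads, DNA-barcoded and pooled with that sample. Pools were incubated with 200 nmole of a random double-stranded 16-mer DNA library in Tris/NaCl/DTT/glycerol buffer at room temperature for 30 min, then washed, crosslinked with 0.1% formaldehyde, proximity-ligated with BsaI/T4 ligase (1 h, 37 °C), PCR-amplified and sequenced on an Illumina NextSeq500.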
# ERF = molecular target: T1, ERF (Homo sapiens, UniProt P50548 1-548)
# T1 sequence: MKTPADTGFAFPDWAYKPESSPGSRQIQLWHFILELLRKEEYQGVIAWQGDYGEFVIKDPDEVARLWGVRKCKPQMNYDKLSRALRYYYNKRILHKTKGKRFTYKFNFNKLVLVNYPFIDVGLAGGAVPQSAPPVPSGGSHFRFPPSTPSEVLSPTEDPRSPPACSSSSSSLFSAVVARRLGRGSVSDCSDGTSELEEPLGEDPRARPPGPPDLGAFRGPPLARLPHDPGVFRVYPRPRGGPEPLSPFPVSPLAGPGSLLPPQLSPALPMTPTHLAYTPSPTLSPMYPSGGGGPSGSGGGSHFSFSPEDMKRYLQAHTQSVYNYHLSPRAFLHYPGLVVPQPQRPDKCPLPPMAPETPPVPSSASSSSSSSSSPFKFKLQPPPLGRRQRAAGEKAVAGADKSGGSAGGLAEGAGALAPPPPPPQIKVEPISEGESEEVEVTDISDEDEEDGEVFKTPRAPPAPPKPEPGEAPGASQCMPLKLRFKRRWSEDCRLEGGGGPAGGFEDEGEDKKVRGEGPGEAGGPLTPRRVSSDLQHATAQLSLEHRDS
# How it was run: as §1
# ETV3L = molecular target: T2, ETV3L (Homo sapiens, UniProt Q6ZN32 1-361)
# T2 sequence: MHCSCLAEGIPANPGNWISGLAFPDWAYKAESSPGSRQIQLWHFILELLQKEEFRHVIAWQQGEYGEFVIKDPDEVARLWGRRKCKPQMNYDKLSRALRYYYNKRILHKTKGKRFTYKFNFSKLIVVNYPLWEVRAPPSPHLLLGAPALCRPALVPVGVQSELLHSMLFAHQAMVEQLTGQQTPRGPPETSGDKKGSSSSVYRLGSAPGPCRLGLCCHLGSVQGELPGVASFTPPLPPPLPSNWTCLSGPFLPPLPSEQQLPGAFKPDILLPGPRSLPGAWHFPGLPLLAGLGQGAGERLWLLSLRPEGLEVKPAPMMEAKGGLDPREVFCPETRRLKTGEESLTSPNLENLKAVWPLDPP
# How it was run: as §1
# ETS2 = molecular target: T3, ETS2 (Homo sapiens, UniProt P15036 1-469)
# T3 sequence: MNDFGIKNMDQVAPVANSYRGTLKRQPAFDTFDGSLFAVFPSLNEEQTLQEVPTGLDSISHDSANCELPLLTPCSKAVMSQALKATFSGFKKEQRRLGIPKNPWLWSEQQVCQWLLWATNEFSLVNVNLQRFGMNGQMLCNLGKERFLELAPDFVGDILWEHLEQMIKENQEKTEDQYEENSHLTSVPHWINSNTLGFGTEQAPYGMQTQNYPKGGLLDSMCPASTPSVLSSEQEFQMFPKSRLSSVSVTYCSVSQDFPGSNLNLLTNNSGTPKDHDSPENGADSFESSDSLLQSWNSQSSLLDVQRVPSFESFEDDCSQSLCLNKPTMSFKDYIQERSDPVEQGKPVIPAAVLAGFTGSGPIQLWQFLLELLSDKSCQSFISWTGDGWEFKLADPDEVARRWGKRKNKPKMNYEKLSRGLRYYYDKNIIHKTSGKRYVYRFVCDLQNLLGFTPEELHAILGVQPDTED
# How it was run: as §1
# SPDEF = molecular target: T4, SPDEF (Homo sapiens, UniProt O95238 1-335)
# T4 sequence: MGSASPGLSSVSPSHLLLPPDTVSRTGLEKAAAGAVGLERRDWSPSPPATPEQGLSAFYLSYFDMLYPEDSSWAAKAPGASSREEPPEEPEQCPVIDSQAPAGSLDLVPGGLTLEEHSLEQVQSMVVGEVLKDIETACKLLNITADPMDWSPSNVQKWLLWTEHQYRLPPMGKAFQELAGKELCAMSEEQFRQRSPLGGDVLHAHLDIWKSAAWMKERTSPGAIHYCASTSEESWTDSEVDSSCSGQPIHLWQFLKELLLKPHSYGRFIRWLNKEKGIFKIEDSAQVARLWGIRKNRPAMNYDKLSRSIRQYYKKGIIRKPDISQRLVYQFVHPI
# How it was run: as §1
# ETV7 = molecular target: T5, ETV7 (Homo sapiens, UniProt Q9Y603 1-341)
# T5 sequence: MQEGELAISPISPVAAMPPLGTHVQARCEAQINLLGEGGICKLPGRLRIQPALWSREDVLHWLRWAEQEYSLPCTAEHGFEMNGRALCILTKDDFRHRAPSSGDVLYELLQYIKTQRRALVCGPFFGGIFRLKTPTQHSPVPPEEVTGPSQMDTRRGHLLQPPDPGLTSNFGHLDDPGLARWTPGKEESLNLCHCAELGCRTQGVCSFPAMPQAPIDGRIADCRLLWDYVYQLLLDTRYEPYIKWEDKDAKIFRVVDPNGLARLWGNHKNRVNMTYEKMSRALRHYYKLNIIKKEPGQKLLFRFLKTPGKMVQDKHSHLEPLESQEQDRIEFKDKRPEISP
# How it was run: as §1
# ELF5 = molecular target: T6, ELF5 (Homo sapiens, UniProt Q9UKW6-2 1-255)
# T6 sequence: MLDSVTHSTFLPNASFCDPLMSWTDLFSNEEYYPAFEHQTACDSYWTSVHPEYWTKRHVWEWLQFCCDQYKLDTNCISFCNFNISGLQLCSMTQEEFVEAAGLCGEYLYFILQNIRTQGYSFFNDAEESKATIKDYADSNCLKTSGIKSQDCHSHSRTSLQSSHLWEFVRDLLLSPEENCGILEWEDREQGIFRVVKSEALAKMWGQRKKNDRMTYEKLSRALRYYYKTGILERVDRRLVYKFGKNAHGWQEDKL
# How it was run: as §1
# ETV3 = molecular target: T7, ETV3 (Homo sapiens, UniProt P41162-2 1-143)
# T7 sequence: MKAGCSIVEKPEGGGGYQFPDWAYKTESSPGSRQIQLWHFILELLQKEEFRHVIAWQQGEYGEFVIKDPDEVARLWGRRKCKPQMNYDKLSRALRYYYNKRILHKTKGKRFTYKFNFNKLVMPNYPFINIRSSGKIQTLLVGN
# How it was run: as §1
# ETV6 = ETV6 (Homo sapiens, UniProt P41212 1-452)
# Chain of ETV6 (P41212 whole entry): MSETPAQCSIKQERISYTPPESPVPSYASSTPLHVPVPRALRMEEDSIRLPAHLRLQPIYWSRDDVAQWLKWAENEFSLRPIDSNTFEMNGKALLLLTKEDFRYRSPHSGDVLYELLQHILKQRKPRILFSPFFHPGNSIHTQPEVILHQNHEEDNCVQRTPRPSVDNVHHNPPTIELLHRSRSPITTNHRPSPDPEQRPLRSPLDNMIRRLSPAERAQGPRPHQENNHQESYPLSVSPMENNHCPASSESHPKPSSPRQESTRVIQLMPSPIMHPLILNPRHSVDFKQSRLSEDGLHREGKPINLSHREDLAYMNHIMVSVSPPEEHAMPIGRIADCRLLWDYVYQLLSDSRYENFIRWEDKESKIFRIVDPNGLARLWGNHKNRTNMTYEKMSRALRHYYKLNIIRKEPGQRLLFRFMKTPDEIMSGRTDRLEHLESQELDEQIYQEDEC
# How it was run: as §1
sequence,measurement,setting,value
TCTCAT,binding signal,ETV1,"1.38 fold enrichment (6-mer frequency, TF over GST control)"
same,binding signal,ERF,"1.26 fold enrichment (6-mer frequency, TF over GST control)"
same,binding signal,ETV3L,"1.32 fold enrichment (6-mer frequency, TF over GST control)"
same,binding signal,ETS2,"1.26 fold enrichment (6-mer frequency, TF over GST control)"
same,binding signal,SPDEF,"1.33 fold enrichment (6-mer frequency, TF over GST control)"
same,binding signal,ETV7,"1.11 fold enrichment (6-mer frequency, TF over GST control)"
same,binding signal,ELF5,"1.24 fold enrichment (6-mer frequency, TF over GST control)"
same,binding signal,ETV3,"1.37 fold enrichment (6-mer frequency, TF over GST control)"
same,binding signal,ETV6,"1.14 fold enrichment (6-mer frequency, TF over GST control)"
